The source made the active and inactive calls.
Columns and labels:
[1] = test system: PRMT1 (protein arginine N-methyltransferase 1); assay: small molecules binding arginine methyltransferase PRMT1 – biochemical, small-molecule microarray, 635 nm fluorescence, primary screen (AID 1088); settings: higher = more signal;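 further: binding of Prmt1 protein to compounds spotted on small-molecule microarray slides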
[2] = growth effects on S. cerevisiae YJM789 – YJM789 clinical isolate, OD600, 24 h, basal, primary screen (AID 1089); settings: higher = more signal, called active from +8 up or from −8 down;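 further: growth of clinical yeast isolate S. cerevisiae YJM 789 seeded 1000 cells per well; test concentration not given here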
[3] = S. pombe growth modifiers, basal conditions – strain 972, OD600, 24 h, no modulator, primary screen (AID 1090);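 further: basal condition with compound alone and no growth modifier present; test concentration not given here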; settings: S. pombe 972 growth, higher = more signal, called active from +8 up or from −8 down
[4] = budding yeast growth modifiers under rapamycin – strain BY4716, OD600, 96 h, primary screen (AID 1091); further: test concentration not given here; settings: S. cerevisiae BY4716 + rapamycin, higher = more signal, called active from +8 up or from −8 down
[5] = biological target: Torsin-1A-interacting protein 2 (Homo sapiens) (UniProt Q8NFQ8); assay: small molecules binding lysate-expressed LULL1 – cell lysate, human LULL1 lysate, 635/667 nm fluorescence, primary screen (AID 1092); settings: small-molecule microarray, hLULL1 lysate binding, 635 nm fluorescence; higher = more signal;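 further: probe is lysate of COS7 cells overexpressing human LULL1; score merges per-feature 667 nm fluorescence with signal-to-noise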
[6] = optical density change of DRC41 E. coli – strain DRC41, OD650, 24 h, E. coli filamentation project, primary screen (AID 1093);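 further: MC1000 strain lacking acrAB efflux and sulA so SOS filamentation is blocked; test concentration not given here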; settings: E. coli DRC41 growth, higher = more signal, called active from +8 up or from −8 down
[7] = probe aLefty2 binding to arrayed compounds – biochemical, biotinylated probe, 635/667 nm fluorescence, primary screen (AID 1094); settings: small-molecule microarray, higher = more signal;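 further: score merges spot fluorescence near 667 nm with spot signal-to-noise ratio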
[8] = test system: Noggin (protein binding on small-molecule microarray); assay: small molecules binding Noggin protein – biochemical, 635/667 nm fluorescence, primary screen (AID 1095); settings: 635 nm fluorescence, higher = more signal;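 further: score merges 667 nm feature fluorescence with signal to noise over triplicate slides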
[9] = biological target: Neurogenic locus notch homolog protein 3 (Homo sapiens) (UniProt Q9UM47); assay: small molecules binding NOTCH3 protein – biochemical, 635/667 nm fluorescence, primary screen (AID 1096); settings: small-molecule microarray, 635 nm fluorescence, higher = more signal
[10] = probe aEGFR binding to arrayed compounds – biochemical, biotinylated probe, 635/667 nm fluorescence, primary screen (AID 1097); settings: small-molecule microarray, higher = more signal;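 further: probe is a biotinylated anti-EGFR antibody binding compounds printed on slides; score combines fluorescence near 667 nm and signal to noise of each spot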

Sequence of Neurogenic locus notch homolog protein 3 (Homo sapiens) (Q9UM47 whole entry, looked up): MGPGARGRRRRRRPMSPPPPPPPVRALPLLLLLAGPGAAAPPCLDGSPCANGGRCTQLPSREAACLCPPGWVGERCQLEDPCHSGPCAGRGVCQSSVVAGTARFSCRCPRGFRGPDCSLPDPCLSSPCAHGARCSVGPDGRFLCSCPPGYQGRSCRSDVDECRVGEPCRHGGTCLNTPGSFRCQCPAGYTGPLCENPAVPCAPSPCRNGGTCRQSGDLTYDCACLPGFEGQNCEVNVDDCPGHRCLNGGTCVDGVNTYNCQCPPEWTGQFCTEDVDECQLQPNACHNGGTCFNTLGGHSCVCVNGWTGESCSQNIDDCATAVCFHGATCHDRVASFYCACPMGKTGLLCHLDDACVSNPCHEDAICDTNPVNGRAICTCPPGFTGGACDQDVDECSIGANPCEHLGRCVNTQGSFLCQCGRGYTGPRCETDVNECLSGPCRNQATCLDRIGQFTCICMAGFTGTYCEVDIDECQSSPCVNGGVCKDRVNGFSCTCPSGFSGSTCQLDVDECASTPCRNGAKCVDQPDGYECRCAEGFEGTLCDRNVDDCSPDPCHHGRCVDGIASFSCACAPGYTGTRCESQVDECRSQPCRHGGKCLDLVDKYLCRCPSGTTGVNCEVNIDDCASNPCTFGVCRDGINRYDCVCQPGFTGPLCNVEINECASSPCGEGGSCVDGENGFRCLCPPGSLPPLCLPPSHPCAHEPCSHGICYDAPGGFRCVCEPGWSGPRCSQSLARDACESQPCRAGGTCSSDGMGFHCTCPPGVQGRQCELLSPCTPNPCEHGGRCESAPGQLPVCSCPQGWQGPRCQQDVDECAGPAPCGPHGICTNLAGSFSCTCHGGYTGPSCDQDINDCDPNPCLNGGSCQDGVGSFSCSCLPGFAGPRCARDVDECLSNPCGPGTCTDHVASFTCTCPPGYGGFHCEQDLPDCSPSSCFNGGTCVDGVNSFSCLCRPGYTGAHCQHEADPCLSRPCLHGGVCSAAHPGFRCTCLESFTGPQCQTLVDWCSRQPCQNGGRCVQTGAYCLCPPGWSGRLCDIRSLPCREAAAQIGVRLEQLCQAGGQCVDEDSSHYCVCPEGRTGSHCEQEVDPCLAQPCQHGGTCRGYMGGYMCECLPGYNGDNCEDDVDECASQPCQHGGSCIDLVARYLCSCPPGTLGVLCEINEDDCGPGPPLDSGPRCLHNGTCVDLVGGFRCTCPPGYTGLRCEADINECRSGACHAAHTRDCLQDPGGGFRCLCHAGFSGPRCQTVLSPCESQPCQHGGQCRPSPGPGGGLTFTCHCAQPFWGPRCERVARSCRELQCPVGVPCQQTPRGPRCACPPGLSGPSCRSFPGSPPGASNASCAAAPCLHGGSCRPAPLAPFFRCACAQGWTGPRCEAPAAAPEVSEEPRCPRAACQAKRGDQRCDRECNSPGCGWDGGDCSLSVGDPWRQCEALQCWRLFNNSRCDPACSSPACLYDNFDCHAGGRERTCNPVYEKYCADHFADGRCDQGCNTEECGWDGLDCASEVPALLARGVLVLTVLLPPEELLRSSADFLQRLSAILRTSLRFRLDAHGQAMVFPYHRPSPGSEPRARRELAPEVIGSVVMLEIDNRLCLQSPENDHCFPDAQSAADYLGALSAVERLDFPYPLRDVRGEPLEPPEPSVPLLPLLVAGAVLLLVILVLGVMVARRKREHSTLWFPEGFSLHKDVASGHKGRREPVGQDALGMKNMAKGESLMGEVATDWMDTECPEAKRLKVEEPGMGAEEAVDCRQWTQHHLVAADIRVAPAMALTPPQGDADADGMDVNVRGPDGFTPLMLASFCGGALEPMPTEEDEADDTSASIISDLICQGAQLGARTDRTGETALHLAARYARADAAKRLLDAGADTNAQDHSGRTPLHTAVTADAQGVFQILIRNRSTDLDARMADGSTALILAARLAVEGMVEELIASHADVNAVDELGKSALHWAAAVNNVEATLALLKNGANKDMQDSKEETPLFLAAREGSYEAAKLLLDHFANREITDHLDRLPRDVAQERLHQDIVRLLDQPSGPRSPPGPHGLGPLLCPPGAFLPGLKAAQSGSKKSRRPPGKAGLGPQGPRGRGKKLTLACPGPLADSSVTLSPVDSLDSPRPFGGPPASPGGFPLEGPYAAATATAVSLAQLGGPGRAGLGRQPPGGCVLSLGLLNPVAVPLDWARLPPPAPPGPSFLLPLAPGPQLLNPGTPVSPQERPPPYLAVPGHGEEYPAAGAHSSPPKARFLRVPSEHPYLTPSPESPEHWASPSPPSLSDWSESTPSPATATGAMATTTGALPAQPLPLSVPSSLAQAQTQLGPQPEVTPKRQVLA
Sequence of Torsin-1A-interacting protein 2 (Homo sapiens) (Q8NFQ8 whole entry, looked up): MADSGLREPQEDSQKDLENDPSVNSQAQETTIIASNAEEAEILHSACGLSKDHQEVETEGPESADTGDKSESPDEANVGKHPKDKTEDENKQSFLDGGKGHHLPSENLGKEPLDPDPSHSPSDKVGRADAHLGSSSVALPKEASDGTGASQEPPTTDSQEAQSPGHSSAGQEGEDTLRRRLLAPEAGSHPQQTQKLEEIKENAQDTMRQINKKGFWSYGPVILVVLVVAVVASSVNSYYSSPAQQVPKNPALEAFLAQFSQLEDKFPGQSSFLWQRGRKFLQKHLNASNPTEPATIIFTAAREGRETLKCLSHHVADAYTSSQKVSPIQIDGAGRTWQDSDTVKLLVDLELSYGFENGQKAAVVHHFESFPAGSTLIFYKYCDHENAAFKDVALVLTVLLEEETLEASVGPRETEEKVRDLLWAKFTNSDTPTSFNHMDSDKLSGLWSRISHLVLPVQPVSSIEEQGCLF

Structure (SMILES): C=CCNC(=O)[C@@H]1[C@H]2C(=O)O[C@H](c3ccccc3)[C@H](c3ccccc3)N2[C@H](c2ccc(OCCO)cc2)[C@@]12C(=O)N(C(=O)OCCOC)c1ccccc12
- composite z-score [1]: 1.53
- z-score [2]: 2.46 (inactive)
- z-score [3]: 1.67 (inactive)
- z-score [4]: 5.18 (inactive)
- composite z-score [5]: 2.92
- z-score [6]: 0.246 (inactive)
- composite z-score [7]: -0.0267
- composite z-score [8]: 1.04
- composite z-score [9]: 1.06
- composite z-score [10]: 0.0413

Structure (SMILES): C=C(COC)/C(=C/C[C@@H](OC(C)=O)c1cccc(OCCO)c1)c1cnc2ccccc2c1
- composite z-score [1]: 1.38
- z-score [2]: -2.07 (inactive)
- z-score [3]: -6.62 (inactive)
- z-score [4]: -1.38 (inactive)
- composite z-score [5]: 1.07
- z-score [6]: 1.03 (inactive)
- composite z-score [7]: 0.0303
- composite z-score [8]: 0.822
- composite z-score [9]: 1.04
- composite z-score [10]: -0.0653

Structure (SMILES): CC(C)c1ccc(NN2C(C(O)C3CCCCC3)C=CC3C(=O)N(c4ccccc4)C(=O)C32)cc1 (stereo not given)
- composite z-score [1]: 1.02
- z-score [2]: 0.487 (inactive)
- z-score [3]: 0.361 (inactive)
- z-score [4]: -0.287 (inactive)
- composite z-score [5]: 3.07
- z-score [6]: -1.23 (inactive)
- composite z-score [7]: 0.0779
- composite z-score [8]: -0.0338
- composite z-score [9]: 1.03
- composite z-score [10]: 0.168

Structure (SMILES): O=C1O[C@H](c2ccccc2)[C@H](c2ccccc2)N2[C@H]1[C@@H](C(=O)O)[C@]1(C(=O)Nc3ccc(C#CC4(O)CCCCCC4)cc31)[C@H]2c1ccccc1OCCO
- composite z-score [1]: 1.56
- z-score [2]: 2.68 (inactive)
- z-score [3]: -0.155 (inactive)
- z-score [4]: 0.247 (inactive)
- composite z-score [5]: 2.27
- z-score [6]: 1.47 (inactive)
- composite z-score [7]: 0.366
- composite z-score [8]: 0.621
- composite z-score [9]: 1.11
- composite z-score [10]: 0.494

Structure (SMILES): Cc1ccc(S[C@]2(C(=O)NC3CC3)CC(=O)N(C3Cc4ccccc4C3)[C@@H]2c2ccc(CO)cc2I)cc1
- composite z-score [1]: 0.198
- z-score [2]: -0.192 (inactive)
- z-score [3]: -2.85 (inactive)
- z-score [4]: 3.27 (inactive)
- composite z-score [5]: 1.67
- z-score [6]: 0.844 (inactive)
- composite z-score [7]: -0.0771
- composite z-score [8]: -0.992
- composite z-score [9]: -0.847
- composite z-score [10]: -0.269

Structure (SMILES): CC(C)(C)OC(=O)CC[C@]1(C(=O)N2CCOCC2)COC(c2ccc(OCCCO)cc2)=N1
- composite z-score [1]: 0.786
- z-score [2]: 1.04 (inactive)
- z-score [3]: 0.487 (inactive)
- z-score [4]: 0.911 (inactive)
- composite z-score [5]: 3.6
- z-score [6]: 1.66 (inactive)
- composite z-score [7]: 0.0665
- composite z-score [8]: -0.778
- composite z-score [9]: -0.526
- composite z-score [10]: 0.94

Structure (SMILES): CCc1cccc(NC(=O)O[C@H]2[C@H](OC(=O)Nc3ccccc3-c3ccccc3)[C@H](OC(=O)Nc3ccccc3-c3ccccc3)[C@@H](OC)O[C@@H]2CO)c1
- composite z-score [1]: 1.55
- z-score [2]: 1.95 (inactive)
- z-score [3]: 1.31 (inactive)
- z-score [4]: 0.423 (inactive)
- composite z-score [5]: 2.91
- z-score [6]: -1.08 (inactive)
- composite z-score [7]: 0.229
- composite z-score [8]: 1.48
- composite z-score [9]: 1.05
- composite z-score [10]: -0.0232

Structure (SMILES): CN(C)CCCC[C@@H]1NC(=O)[C@H]2C[C@@H](C(=O)NCCCCCCNC(=O)CS)[C@@H](c3cccc(OCCO)c3)N2C1=O
- composite z-score [1]: -0.174
- z-score [2]: -0.522 (inactive)
- z-score [3]: -0.221 (inactive)
- z-score [4]: -0.195 (inactive)
- composite z-score [5]: 0.935
- z-score [6]: -0.12 (inactive)
- composite z-score [7]: 0.0141
- composite z-score [8]: -0.0227
- composite z-score [9]: -0.289
- composite z-score [10]: -0.146

Structure (SMILES): C=CCOC(=O)[C@H]1[C@@H]2C(=O)O[C@@H](c3ccccc3)[C@@H](c3ccccc3)N2[C@@H](c2ccc(OCCOC(=O)[C@@H]3C[C@@H]4C(=O)N[C@@H](Cc5ccccc5)C(=O)N4[C@@H]3c3ccc(O)cc3)cc2)[C@]12C(=O)Nc1ccc(I)cc12
- composite z-score [1]: 1.34
- z-score [2]: 1.77 (inactive)
- z-score [3]: 2.14 (inactive)
- z-score [4]: 5.89 (inactive)
- composite z-score [5]: 1.93
- z-score [6]: 0.114 (inactive)
- composite z-score [7]: -0.0666
- composite z-score [8]: 1.49
- composite z-score [9]: 0.918
- composite z-score [10]: -0.0119

Structure (SMILES): CC(C)C[C@@H]1NC(=O)[C@@H]2C[C@H](C(=O)NCCCCCNC(=O)CS)[C@H](c3ccc(O)cc3)N2C1=O
- composite z-score [1]: 1.16
- z-score [2]: -2.18 (inactive)
- z-score [3]: 0.0046 (inactive)
- z-score [4]: -1.65 (inactive)
- composite z-score [5]: 2.21
- z-score [6]: 1.52 (inactive)
- composite z-score [7]: -0.0437
- composite z-score [8]: 0.73
- composite z-score [9]: 0.313
- composite z-score [10]: -0.0493

Structure (SMILES): C=C(CCCC)C(=O)CC[C@@H](OC(C)=O)c1ccc(OCCO)cc1
- composite z-score [1]: 1.01
- z-score [2]: -1.58 (inactive)
- z-score [3]: -2.48 (inactive)
- z-score [4]: -0.679 (inactive)
- composite z-score [5]: 0.742
- z-score [6]: 0.44 (inactive)
- composite z-score [7]: -0.178
- composite z-score [8]: 1.53
- composite z-score [9]: 1.13
- composite z-score [10]: -0.216

Structure (SMILES): CC1CC/C=C\[C@H]2OC34C=CCN(CCN5CCOCC5)C(=O)[C@H]3N(C(CO)C(C)C)C(=O)[C@@H]4C2C(=O)O1 (stereo not given in full)
- composite z-score [1]: 1.42
- z-score [2]: -0.662 (inactive)
- z-score [3]: -0.145 (inactive)
- z-score [4]: -0.188 (inactive)
- composite z-score [5]: 3.2
- z-score [6]: -0.651 (inactive)
- composite z-score [7]: -0.109
- composite z-score [8]: 0.122
- composite z-score [9]: 0.398
- composite z-score [10]: -0.0332

Structure (SMILES): CC(C)c1ccc(NN2C(C(O)C(C)c3ccccc3)C=CC3C(=O)N(c4ccccc4)C(=O)C32)cc1 (stereo not given)
- composite z-score [1]: 1.57
- z-score [2]: -0.202 (inactive)
- z-score [3]: 0.0423 (inactive)
- z-score [4]: 1.21 (inactive)
- composite z-score [5]: 3.18
- z-score [6]: -1.28 (inactive)
- composite z-score [7]: 0.57
- composite z-score [8]: 0.272
- composite z-score [9]: 1.07
- composite z-score [10]: 0.298

Structure (SMILES): COCCOC(=O)N1C(=O)[C@@]2(c3cc(C#CCCO)ccc31)[C@H](C(=O)N1CCN(c3ncccn3)CC1)[C@H]1C(=O)O[C@H](c3ccccc3)[C@H](c3ccccc3)N1[C@@H]2c1ccc(OCCO)cc1
- composite z-score [1]: 1.53
- z-score [2]: 2.26 (inactive)
- z-score [3]: 1.9 (inactive)
- z-score [4]: 5.64 (inactive)
- composite z-score [5]: 3.11
- z-score [6]: -0.466 (inactive)
- composite z-score [7]: -0.025
- composite z-score [8]: 0.86
- composite z-score [9]: 1.05
- composite z-score [10]: 0.0193
